Assay results: the supplement of paper PMC11732987, “Enantioselective OTUD7B fragment discovery through chemoproteomics screening and high-throughput optimisation” (Communications Chemistry, 2025)

What was measured:
Test in all cases: log2 ratio of Biotin-Ahx-Ub-VS probe labelling (fragment/DMSO); higher = less target engagement (more negative = stronger competition), active = hit call of the paper (q ≤ 0.05, log2 ratio ≤ -1)
Conditions in all cases: compound concentration: 200 uM; treatment time: 3 h
OTUD6B = target: T1, OTUD6B (UniProt Q8N6M0)
T1 sequence (whole entry): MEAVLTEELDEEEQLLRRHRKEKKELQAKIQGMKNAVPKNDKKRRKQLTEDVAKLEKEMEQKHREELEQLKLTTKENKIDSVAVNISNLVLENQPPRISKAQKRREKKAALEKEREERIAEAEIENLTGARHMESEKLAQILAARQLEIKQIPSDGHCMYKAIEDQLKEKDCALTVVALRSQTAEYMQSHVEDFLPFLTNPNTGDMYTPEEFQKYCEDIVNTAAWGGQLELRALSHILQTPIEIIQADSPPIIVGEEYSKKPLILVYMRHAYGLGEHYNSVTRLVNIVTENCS
Method in brief: (§1)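 Fragment (200 µM) or vehicle was incubated for 3 h with triplicate HEK293T lysate samples of 495 µg, which were then treated with Biotin-Ahx-Ub-VS at 0.5 µM final for 1 h. Labelled DUBs were enriched on NeutrAvidin, digested with LysC and trypsin, and analysed by diaPASEF LC-MS/MS. Values are average log2 fragment/vehicle ratios from an unpaired t-test on global-median-normalised Spectronaut label-free quantities, using proteins with ≥2 unique peptides.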

OTUD7B = target: T2, OTUD7B (UniProt Q6GQQ9)
T2 sequence (whole entry): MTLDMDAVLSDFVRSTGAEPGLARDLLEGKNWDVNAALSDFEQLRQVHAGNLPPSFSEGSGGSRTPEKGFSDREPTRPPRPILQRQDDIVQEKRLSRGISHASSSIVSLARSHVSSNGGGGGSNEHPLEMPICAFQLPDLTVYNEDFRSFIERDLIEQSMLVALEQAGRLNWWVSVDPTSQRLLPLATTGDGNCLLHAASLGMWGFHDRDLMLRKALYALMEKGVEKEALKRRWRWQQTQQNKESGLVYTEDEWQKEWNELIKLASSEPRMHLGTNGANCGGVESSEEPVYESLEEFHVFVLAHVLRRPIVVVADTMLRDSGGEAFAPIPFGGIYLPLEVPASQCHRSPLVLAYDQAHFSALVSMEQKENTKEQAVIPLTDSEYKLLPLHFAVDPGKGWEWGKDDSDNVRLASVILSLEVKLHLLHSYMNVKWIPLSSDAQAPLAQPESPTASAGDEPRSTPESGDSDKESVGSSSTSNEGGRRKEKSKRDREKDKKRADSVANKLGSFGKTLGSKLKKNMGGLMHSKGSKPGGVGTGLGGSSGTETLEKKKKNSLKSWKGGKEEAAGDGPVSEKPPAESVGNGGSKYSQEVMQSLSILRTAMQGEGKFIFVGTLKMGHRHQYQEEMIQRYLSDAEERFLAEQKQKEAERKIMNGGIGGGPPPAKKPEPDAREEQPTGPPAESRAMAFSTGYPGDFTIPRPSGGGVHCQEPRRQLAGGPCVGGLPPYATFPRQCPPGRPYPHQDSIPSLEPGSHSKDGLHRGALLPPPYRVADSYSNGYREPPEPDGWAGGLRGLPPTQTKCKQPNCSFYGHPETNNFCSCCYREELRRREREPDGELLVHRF
Method in brief: as §1

PRPF8 = PRPF8 (UniProt Q6P2Q9)
Method in brief: as §1

PSMD7 = target: T3, PSMD7 (UniProt P51665)
T3 sequence (whole entry): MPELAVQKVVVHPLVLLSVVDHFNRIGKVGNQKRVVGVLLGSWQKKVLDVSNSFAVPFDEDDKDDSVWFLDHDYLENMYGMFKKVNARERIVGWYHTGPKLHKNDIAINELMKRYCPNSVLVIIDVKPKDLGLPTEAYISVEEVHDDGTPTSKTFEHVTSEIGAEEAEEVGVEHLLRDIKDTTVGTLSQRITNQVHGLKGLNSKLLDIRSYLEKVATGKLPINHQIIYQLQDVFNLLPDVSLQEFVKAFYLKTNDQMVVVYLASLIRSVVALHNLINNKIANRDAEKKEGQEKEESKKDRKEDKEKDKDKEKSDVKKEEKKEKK
Method in brief: as §1

UCHL1 = UCHL1 (UniProt P09936)
Method in brief: as §1

UCHL3 = target: T4, UCHL3 (UniProt P15374)
T4 sequence (whole entry): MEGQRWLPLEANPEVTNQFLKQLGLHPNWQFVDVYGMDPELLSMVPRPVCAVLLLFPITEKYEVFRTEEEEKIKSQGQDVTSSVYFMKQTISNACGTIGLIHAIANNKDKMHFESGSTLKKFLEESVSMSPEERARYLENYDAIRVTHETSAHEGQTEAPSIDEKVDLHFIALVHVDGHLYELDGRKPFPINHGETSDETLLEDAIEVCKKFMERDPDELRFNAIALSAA
Method in brief: as §1

UCHL5 = target: T5, UCHL5 (UniProt Q9Y5K5)
T5 sequence (whole entry): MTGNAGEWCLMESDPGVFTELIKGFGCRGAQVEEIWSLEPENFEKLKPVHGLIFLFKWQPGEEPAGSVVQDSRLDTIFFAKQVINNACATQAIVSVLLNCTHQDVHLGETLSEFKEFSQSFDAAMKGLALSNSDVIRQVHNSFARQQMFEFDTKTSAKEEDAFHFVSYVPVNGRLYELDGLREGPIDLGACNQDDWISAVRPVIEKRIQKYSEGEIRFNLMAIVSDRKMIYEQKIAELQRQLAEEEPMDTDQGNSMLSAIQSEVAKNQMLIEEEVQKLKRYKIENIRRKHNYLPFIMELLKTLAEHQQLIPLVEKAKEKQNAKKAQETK
Method in brief: as §1

USP10 = USP10 (UniProt Q14694)
Method in brief: as §1

USP15 = target: T6, USP15 (UniProt Q9Y4E8)
T6 sequence (whole entry): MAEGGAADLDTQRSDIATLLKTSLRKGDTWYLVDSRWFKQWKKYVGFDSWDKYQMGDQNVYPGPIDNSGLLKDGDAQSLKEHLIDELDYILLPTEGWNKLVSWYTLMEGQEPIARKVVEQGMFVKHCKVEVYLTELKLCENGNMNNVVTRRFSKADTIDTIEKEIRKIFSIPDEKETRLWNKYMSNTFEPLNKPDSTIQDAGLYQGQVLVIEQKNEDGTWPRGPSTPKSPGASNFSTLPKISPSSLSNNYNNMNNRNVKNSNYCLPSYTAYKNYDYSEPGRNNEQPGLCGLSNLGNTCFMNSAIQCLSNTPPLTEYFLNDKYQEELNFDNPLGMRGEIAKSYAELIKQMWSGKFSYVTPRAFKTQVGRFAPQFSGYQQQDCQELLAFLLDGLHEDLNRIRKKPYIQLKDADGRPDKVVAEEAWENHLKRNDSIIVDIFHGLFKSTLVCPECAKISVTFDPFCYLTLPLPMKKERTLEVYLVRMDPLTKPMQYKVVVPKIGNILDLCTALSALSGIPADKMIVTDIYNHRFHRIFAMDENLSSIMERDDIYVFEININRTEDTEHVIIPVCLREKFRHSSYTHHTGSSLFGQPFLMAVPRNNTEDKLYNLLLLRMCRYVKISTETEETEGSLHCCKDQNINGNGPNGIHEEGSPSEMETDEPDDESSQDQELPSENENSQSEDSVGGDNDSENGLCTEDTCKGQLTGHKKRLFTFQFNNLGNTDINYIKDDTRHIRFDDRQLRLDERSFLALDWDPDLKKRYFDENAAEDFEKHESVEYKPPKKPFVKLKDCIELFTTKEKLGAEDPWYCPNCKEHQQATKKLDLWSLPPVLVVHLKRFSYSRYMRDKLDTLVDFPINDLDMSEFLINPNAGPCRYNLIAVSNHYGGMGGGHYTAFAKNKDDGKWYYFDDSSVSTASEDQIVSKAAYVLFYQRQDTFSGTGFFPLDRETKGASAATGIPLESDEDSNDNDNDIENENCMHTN
Method in brief: as §1

USP16 = USP16 (UniProt Q9Y5T5)
Method in brief: as §1

Measured: log2 ratio of Biotin-Ahx-Ub-VS probe labelling

UCHL1, sequence (P09936 whole entry, looked up): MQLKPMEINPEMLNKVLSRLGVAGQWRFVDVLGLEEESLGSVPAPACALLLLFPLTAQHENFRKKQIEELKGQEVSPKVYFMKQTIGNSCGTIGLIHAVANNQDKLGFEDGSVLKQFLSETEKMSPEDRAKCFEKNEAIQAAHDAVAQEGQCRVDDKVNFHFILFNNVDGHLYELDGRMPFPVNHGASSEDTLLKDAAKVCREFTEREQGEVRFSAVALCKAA
USP16, sequence (Q9Y5T5 whole entry, looked up): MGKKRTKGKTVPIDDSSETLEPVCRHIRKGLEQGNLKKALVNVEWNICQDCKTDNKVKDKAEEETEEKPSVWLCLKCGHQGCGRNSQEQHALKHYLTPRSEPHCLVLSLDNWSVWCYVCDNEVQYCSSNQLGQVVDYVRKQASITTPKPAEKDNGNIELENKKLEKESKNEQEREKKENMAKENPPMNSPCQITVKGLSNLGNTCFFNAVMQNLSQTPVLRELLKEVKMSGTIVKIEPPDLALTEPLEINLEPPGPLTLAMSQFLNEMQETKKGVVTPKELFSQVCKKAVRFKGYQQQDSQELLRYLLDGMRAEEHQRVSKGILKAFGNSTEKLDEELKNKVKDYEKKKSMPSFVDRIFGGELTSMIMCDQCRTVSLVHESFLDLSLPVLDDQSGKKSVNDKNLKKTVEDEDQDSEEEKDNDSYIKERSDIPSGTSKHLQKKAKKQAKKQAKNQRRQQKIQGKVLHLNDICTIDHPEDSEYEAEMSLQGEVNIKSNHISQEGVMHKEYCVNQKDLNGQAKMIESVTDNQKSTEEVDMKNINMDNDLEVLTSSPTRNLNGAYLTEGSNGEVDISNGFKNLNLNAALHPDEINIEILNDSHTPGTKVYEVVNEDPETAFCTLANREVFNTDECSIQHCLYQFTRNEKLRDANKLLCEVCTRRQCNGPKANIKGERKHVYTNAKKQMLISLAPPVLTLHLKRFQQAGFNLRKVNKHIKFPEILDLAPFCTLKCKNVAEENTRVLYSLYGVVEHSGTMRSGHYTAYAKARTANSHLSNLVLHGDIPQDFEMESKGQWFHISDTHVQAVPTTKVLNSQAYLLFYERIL
USP10, sequence (Q14694 whole entry): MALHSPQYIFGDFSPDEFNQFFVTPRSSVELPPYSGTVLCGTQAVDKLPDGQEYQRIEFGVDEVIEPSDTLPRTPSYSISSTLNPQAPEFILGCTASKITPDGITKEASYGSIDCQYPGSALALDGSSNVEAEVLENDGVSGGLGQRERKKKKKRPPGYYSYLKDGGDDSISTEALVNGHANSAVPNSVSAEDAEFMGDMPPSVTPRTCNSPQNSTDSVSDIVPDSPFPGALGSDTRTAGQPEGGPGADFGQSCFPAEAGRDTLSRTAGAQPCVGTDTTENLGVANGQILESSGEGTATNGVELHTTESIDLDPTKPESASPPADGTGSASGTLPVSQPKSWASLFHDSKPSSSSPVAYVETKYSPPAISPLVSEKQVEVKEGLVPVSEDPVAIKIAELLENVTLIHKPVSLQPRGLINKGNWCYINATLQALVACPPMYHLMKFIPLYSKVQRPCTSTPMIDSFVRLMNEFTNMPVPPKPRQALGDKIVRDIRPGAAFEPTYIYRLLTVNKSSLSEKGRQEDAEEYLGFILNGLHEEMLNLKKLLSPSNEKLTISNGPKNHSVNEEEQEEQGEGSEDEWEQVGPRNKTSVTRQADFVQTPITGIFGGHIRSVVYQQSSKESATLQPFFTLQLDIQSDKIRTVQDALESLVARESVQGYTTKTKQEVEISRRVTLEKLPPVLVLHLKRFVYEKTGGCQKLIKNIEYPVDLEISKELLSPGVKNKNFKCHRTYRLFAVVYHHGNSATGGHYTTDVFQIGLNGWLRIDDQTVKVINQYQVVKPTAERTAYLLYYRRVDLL

O=C(CCl)NCc1ccc2c(c1)OCO2
inactive: OTUD6B 0.00826 | OTUD7B -0.843 | PRPF8 -0.215 | PSMD7 -0.228 | UCHL3 -0.0636 | UCHL5 -0.325 | USP10 -0.00649 | USP15 -0.0739 | USP16 0.0675
active: UCHL1 -1.36
